Data from ChEMBL document CHEMBL1961873, “Compounds: GSK PKIS; Assays: Nanosyn kinase panel” (2012).

Assays:
[1] = tested on: Epidermal growth factor receptor (Homo sapiens), P00533 [T790M]; conditions: at 1 µM
[2] = tested on: Epidermal growth factor receptor (Homo sapiens), P00533 [L858R,T790M]; conditions: at 0.1 µM
[3] = tested on: Epidermal growth factor receptor (Homo sapiens), P00533 [L858R,T790M]; conditions: at 1 µM
[4] = biological target: Ephrin type-A receptor 2 (Homo sapiens) (UniProt P29317); conditions: at 0.1 µM
[5] = biological target: Ephrin type-A receptor 2 (Homo sapiens) (UniProt P29317); conditions: at 1 µM
[6] = biological target: T1, Ephrin type-A receptor 3 (Homo sapiens) (UniProt P29320); conditions: at 0.1 µM
T1 sequence (whole entry): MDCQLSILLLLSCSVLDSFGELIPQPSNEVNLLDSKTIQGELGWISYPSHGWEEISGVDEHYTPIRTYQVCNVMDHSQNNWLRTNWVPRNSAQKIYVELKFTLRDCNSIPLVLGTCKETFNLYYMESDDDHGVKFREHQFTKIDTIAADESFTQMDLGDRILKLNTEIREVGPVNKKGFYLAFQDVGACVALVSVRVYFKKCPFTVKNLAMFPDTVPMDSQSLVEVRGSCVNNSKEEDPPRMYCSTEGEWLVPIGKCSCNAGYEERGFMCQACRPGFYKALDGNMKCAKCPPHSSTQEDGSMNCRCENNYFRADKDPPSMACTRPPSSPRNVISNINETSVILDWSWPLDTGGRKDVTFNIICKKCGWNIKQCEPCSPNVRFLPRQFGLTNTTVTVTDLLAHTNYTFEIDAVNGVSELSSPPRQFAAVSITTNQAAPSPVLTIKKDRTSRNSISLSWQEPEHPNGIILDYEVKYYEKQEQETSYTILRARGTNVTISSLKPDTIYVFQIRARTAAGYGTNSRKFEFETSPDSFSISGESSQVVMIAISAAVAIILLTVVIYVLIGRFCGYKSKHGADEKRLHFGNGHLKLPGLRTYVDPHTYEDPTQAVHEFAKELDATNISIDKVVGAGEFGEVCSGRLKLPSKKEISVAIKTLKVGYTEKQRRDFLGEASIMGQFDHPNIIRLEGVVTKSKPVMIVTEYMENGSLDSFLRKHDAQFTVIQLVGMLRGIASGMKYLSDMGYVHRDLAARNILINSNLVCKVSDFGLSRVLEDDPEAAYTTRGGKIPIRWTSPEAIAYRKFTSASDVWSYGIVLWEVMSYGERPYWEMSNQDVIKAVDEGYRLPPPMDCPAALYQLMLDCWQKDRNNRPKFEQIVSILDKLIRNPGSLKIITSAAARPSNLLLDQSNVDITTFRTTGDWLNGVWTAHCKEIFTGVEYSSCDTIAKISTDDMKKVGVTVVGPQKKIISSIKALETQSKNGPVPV

[7] = biological target: T1, Ephrin type-A receptor 3 (Homo sapiens); conditions: at 1 µM
[8] = biological target: Ephrin type-A receptor 4 (Homo sapiens) (UniProt P54764); conditions: at 0.1 µM
[9] = biological target: Ephrin type-A receptor 4 (Homo sapiens) (UniProt P54764); conditions: at 1 µM
[10] = biological target: T2, Ephrin type-B receptor 2 (Homo sapiens) (UniProt P29323); conditions: at 0.1 µM
T2 sequence (whole entry): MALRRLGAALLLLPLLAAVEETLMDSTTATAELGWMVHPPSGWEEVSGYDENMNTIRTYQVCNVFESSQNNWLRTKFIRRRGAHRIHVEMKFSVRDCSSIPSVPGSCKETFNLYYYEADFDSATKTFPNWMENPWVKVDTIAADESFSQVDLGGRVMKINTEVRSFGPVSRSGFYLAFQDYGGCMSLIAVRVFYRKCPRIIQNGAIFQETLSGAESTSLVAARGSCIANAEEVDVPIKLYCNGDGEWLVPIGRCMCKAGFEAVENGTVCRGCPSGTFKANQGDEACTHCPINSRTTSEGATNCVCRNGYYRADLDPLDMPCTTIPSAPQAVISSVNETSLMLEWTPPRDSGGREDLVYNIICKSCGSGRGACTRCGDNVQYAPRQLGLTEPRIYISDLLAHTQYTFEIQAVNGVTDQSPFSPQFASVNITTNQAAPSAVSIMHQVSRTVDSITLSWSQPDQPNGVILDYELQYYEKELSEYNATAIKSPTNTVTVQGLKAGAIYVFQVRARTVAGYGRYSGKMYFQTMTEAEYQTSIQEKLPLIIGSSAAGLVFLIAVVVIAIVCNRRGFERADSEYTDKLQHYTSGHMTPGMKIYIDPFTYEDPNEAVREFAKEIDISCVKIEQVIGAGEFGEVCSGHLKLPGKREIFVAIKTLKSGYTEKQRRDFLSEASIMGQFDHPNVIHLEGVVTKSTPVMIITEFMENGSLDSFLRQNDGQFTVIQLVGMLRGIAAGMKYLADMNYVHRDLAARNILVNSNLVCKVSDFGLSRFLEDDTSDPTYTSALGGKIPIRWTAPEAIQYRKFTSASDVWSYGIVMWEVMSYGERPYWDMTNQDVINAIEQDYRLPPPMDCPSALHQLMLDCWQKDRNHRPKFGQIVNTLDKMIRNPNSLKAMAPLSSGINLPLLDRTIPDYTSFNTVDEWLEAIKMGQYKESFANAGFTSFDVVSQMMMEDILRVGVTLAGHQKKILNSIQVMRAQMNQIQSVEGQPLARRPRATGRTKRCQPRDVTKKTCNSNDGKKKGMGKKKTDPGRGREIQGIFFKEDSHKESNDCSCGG

[11] = biological target: T2, Ephrin type-B receptor 2 (Homo sapiens); conditions: at 1 µM
[12] = biological target: T3, Ephrin type-B receptor 3 (Homo sapiens) (UniProt P54753); conditions: at 0.1 µM
T3 sequence (whole entry): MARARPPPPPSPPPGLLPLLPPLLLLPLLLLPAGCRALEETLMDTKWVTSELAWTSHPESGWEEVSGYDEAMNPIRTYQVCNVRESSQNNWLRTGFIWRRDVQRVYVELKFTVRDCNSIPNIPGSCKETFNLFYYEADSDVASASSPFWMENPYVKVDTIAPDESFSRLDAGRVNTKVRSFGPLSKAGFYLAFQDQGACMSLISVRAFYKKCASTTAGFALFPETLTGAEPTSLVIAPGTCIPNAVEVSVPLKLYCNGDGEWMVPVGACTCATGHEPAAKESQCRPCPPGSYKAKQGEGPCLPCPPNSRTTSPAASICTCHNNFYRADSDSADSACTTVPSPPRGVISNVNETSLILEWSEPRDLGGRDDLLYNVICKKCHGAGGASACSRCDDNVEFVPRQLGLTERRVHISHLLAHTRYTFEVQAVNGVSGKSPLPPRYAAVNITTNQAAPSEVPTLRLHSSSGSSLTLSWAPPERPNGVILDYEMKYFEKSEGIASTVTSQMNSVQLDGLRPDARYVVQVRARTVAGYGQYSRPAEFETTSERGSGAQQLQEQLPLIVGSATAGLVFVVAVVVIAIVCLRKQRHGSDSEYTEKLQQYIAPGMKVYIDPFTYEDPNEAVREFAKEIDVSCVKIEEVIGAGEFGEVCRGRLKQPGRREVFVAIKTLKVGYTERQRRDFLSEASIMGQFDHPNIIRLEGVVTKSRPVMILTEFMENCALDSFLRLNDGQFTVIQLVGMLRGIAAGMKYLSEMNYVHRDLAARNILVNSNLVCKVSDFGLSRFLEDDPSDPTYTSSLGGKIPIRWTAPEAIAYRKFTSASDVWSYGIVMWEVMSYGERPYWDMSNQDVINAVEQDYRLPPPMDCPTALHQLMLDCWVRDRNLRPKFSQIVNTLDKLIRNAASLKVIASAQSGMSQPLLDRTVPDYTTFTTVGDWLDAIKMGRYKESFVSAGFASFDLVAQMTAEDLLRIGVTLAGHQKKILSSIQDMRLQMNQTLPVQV

[13] = biological target: T3, Ephrin type-B receptor 3 (Homo sapiens); conditions: at 1 µM
[14] = biological target: T4, Ephrin type-B receptor 4 (Homo sapiens) (UniProt P54760); conditions: at 0.1 µM
T4 sequence (whole entry): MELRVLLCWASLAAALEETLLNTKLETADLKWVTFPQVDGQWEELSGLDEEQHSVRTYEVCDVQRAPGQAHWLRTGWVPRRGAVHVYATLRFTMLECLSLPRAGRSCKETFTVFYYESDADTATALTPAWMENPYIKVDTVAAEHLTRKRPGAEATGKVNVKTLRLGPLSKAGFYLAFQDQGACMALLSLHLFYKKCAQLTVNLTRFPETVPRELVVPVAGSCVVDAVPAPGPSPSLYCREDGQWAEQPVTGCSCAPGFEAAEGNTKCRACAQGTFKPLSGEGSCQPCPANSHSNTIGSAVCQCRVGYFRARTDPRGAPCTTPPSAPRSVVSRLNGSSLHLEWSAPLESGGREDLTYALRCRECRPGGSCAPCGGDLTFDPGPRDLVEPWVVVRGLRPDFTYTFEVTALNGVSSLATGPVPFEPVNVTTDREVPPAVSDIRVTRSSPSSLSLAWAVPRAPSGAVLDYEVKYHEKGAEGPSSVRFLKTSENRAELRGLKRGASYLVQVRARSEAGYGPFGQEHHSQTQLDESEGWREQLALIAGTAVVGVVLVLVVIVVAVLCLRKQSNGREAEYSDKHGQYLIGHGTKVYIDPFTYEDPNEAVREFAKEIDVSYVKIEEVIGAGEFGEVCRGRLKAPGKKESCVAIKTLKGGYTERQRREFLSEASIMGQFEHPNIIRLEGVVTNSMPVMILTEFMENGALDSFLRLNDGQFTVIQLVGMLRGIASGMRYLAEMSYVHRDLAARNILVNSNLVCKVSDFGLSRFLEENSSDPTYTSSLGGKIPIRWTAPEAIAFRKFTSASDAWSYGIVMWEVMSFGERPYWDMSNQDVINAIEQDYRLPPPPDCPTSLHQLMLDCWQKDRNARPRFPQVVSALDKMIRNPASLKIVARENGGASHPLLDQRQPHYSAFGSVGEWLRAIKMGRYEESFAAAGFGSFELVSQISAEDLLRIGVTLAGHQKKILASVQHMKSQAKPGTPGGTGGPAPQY

[15] = biological target: T4, Ephrin type-B receptor 4 (Homo sapiens); conditions: at 1 µM
[16] = biological target: Receptor tyrosine-protein kinase erbB-2 (Homo sapiens) (UniProt P04626); conditions: at 0.1 µM
[17] = biological target: Receptor tyrosine-protein kinase erbB-2 (Homo sapiens) (UniProt P04626); conditions: at 1 µM
[18] = biological target: Receptor tyrosine-protein kinase erbB-4 (Homo sapiens) (UniProt Q15303); conditions: at 0.1 µM
[19] = biological target: Receptor tyrosine-protein kinase erbB-4 (Homo sapiens) (UniProt Q15303); conditions: at 1 µM
[20] = biological target: Tyrosine-protein kinase Fer (Homo sapiens) (UniProt P16591); conditions: at 0.1 µM;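 also: reported figures are averaged percent inhibition of FER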

Sequence of Ephrin type-A receptor 4 (Homo sapiens) (P54764 whole entry): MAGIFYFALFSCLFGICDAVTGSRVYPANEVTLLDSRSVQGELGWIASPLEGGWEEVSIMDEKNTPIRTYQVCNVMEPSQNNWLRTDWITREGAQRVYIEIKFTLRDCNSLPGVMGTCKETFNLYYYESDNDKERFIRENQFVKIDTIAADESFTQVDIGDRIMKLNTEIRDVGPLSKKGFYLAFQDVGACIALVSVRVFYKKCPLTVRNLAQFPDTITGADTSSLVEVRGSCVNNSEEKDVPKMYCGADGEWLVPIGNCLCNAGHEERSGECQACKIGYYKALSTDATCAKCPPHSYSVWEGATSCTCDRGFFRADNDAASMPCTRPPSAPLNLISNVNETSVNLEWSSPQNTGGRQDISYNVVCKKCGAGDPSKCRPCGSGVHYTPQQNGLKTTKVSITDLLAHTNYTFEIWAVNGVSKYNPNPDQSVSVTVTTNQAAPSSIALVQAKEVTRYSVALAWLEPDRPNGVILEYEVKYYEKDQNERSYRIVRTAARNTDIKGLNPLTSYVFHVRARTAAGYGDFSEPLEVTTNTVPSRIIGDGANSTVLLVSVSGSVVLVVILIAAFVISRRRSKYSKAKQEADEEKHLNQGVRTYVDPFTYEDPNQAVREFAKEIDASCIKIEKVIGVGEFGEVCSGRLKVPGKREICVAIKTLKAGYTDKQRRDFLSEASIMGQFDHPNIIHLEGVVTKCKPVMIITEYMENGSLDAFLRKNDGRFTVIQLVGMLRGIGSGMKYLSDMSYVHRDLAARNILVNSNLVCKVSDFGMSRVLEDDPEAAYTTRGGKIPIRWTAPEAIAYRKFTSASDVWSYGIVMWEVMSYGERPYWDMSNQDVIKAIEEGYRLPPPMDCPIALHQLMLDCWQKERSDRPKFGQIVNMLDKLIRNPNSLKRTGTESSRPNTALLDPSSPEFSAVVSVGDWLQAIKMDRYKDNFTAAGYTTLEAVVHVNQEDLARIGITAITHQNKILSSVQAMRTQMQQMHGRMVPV
Sequence of Epidermal growth factor receptor (Homo sapiens), P00533 [L858R,T790M] (P00533 whole entry T790M/L858R, looked up): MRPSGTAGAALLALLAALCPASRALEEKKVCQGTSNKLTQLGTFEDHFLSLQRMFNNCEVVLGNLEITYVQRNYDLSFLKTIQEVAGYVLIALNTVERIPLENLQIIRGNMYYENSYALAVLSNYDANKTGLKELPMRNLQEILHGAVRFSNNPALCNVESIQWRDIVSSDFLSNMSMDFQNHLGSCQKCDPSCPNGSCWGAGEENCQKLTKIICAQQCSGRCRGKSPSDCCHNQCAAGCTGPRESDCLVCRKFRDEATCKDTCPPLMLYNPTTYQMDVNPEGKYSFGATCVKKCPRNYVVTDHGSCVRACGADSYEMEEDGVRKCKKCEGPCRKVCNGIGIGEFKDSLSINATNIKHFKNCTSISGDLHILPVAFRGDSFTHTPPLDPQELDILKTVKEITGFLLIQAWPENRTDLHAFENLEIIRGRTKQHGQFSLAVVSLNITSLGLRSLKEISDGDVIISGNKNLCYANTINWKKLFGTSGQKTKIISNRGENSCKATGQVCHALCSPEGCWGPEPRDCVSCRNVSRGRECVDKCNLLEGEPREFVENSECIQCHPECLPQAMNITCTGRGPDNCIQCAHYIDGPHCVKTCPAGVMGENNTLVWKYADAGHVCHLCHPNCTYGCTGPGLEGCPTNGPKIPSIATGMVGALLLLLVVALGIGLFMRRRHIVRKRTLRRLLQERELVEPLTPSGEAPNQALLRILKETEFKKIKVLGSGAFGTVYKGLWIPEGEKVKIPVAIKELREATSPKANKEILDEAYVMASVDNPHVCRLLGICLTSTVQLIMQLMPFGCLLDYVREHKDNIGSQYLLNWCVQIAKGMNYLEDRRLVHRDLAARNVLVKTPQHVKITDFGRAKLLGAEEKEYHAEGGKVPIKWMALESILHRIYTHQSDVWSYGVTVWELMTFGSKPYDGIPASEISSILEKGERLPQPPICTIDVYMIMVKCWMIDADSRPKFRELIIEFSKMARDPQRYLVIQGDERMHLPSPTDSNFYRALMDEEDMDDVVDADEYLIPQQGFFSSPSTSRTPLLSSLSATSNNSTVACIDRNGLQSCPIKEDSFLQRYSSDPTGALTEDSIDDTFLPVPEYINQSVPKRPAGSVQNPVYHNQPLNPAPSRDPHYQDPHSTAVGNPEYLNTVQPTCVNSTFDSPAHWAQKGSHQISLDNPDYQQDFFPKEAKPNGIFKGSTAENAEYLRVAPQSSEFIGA
Sequence of Receptor tyrosine-protein kinase erbB-2 (Homo sapiens) (P04626 whole entry): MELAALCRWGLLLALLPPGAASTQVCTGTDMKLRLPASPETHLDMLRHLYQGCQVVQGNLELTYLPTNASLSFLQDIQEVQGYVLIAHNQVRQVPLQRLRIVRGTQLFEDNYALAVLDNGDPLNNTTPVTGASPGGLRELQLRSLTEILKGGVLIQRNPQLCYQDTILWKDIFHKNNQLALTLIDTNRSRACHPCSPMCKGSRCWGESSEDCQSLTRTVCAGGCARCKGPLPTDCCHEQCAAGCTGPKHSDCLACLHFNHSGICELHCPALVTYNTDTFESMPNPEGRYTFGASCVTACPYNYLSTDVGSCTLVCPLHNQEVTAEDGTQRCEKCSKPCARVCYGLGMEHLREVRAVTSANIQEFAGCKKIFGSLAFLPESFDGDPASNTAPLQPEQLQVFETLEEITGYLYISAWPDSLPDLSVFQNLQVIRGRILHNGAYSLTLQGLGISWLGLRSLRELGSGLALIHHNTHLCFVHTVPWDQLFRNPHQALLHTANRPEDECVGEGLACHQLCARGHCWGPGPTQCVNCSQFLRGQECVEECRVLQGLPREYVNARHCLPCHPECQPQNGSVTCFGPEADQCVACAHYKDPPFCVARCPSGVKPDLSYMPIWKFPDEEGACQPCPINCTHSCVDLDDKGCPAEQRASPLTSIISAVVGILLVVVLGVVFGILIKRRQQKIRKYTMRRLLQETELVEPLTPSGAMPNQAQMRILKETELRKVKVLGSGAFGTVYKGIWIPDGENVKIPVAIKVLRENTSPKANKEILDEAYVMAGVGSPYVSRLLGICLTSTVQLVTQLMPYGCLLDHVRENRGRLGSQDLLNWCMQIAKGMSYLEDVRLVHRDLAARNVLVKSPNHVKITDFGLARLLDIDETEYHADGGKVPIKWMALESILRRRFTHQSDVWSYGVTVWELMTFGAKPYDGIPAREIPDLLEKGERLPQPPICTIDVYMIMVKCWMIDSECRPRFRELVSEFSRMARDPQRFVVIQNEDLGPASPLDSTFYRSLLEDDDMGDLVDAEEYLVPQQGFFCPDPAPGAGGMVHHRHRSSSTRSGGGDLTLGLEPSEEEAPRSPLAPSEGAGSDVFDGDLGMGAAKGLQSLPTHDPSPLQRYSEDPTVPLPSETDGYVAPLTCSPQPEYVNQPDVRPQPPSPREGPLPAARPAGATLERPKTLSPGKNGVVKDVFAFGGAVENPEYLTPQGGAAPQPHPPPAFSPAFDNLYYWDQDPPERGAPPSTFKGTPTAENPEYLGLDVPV
Sequence of Ephrin type-A receptor 2 (Homo sapiens) (P29317 whole entry): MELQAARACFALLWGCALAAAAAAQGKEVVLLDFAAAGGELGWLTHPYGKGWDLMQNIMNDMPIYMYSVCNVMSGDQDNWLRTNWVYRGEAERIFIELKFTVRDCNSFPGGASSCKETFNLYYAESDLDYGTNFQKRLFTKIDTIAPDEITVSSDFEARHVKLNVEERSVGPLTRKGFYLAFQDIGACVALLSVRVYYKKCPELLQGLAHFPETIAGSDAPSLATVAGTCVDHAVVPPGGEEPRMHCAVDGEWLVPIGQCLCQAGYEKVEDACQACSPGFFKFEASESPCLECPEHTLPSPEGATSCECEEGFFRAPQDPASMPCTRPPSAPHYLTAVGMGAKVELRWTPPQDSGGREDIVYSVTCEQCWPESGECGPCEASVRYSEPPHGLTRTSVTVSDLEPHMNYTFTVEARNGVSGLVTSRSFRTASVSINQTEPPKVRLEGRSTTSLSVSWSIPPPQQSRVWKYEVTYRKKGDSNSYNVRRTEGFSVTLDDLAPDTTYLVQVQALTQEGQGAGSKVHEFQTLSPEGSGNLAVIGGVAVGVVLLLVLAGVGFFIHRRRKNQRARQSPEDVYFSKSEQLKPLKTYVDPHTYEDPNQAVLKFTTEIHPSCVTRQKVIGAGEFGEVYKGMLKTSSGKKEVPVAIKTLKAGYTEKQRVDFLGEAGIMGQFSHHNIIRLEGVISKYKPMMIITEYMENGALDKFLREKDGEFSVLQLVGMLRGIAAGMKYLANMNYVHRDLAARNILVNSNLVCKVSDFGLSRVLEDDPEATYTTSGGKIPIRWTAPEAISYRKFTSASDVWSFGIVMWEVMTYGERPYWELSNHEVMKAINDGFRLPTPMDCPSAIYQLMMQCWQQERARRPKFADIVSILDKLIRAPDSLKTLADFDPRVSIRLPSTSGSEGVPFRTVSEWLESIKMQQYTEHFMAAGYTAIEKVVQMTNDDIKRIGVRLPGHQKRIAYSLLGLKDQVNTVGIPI

| Structure (SMILES) | inhibition [1] [%] | inhibition [2] [%] | inhibition [3] [%] | inhibition [4] [%] | inhibition [5] [%] | inhibition [6] [%] | inhibition [7] [%] | inhibition [8] [%] | inhibition [9] [%] | inhibition [10] [%] | inhibition [11] [%] | inhibition [12] [%] | inhibition [13] [%] | inhibition [14] [%] | inhibition [15] [%] | inhibition [16] [%] | inhibition [17] [%] | inhibition [18] [%] | inhibition [19] [%] | inhibition [20] [%] |
| --- | --- | --- | --- | --- | --- | --- | --- | --- | --- | --- | --- | --- | --- | --- | --- | --- | --- | --- | --- | --- |
| O=C(Nc1n[nH]c2nnc(-c3cccnc3)cc12)C1CC1 | -0.7 | -0.13 | -0.34 | -3.08 | -2.73 | -1.3 | -0.05 | 0.83 | 2.33 | 0.05 | 3.72 | 0.63 | 2.01 | 2.37 | 0.6 | -2.7 | -0.28 | -0.62 | 1.8 | -1.4 |
| CNC(=O)c1ncccc1Nc1nc(Nc2cc3c(cc2OC)CCCN3C(=O)CN(C)C)nc2[nH]ccc12 | 54.4 | 43.7 | 80.5 | 0.62 | 0.22 | 5.44 | 5.06 | 7.88 | 7.89 | 8.66 | 9.33 | 4.77 | -0.74 | 1.64 | 2.22 | 3.4 | 3.24 | 10.7 | 20.2 | 71.3 |
| Cc1nnc(-c2cccc(-c3ccc(C(=O)NCC4CC4)cc3)c2)o1 | 4.56 | 2.93 | 3.63 | 1.56 | 0.66 | 5.76 | 6.16 | 11.3 | 10.8 | 11.1 | 9.32 | 4.24 | 5.58 | 1.46 | 2.08 | 2.59 | 5.51 | 8.69 | 12.5 | 3.39 |
| O=C(O[C@H]1CN[C@H](C#Cc2cc3ncnc(Nc4ccc5c(cnn5Cc5ccccc5)c4)c3s2)C1)N1CCOCC1 | 9.06 | -5.39 | -1.26 | -1.74 | -2.68 | -0.31 | 0.9 | -0.59 | 1.79 | -3.66 | 1.97 | -0.25 | 2.72 | -1.51 | 0.96 | 6.21 | 48.3 | 107 | 104 | -0.71 |
| CCCNc1cccc(-n2ncc3c(N/N=C/c4ccncc4)ncnc32)c1 | 5.14 | 1.81 | 2.7 | 3.57 | 5.31 | 3.09 | 3.12 | 4.65 | 17.4 | -1.54 | 9.31 | -1.29 | 1.75 | 1.55 | 5.77 | 2.33 | 4.49 | 11.8 | 43 | -0.72 |
| Fc1cccc(COc2ccc(Nc3ncncc3C#Cc3ccccc3)cc2Cl)c1 | 3.85 | 3.98 | 5.02 | 4.2 | 0.3 | 4.46 | 4.68 | 9.27 | 13.1 | 8.04 | 11.3 | 4.96 | 3.65 | 1.3 | 2.18 | 3.69 | 4.08 | 9.32 | 19 | 2.19 |
